Bioassay records as filed in PubChem.
HEK293 cAMP ctrl: parental HEK293 cAMP activation (counter-screen). parental HEK293 CNG cAMP sensor, membrane potential fluorescence. Potency, µM (titrated, usually from 57.1 µM), for inactives: at the top dose activation, actives largely listed as activators. 73,000 compounds, 2.5% hits. AID 938; also: % of control where 0% means no effect; nearly all actives have a fitted effect of over 55% in size
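Counterscreen for endogenous-receptor signalling: CNG-channel HEK 293 cells report cAMP rise by membrane depolarization. After 60 min dye equilibration with 100 uM RO 20-1724, compounds incubated 30 min before bottom-read fluorescence at 590 nm.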
TSHR ag: agonists of human thyroid stimulating hormone receptor; P16473; HEK293-CNG-TSHR cells (CNG channel as cAMP sensor), membrane potential dye, cAMP; Potency, µM (series often up to 57.1 µM), for the others: at the top dose activation, most hits filed as activators; 73,000 compounds, 0.48% hits; active = well fitted activation curve with a large enough effect in the main read-out, with a control signal flat, not every such curve was filed as active; inconclusive = small, poorly fitted or top-dose-only effect, or a change in a side signal; inactive = no such curve, though single readings can be large or run the other way; % of control where 0% means no effect;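 also: the control signal comes from parental cells without the receptor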
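HEK 293 cells stably expressing TSHR and a modified CNG channel, with CNG-only parental cells as counterscreen, were preloaded 60 min at room temperature with membrane potential dye containing 100 uM RO 20-1724. Compound exposure was 30 min, and depolarization was read as fluorescence at 590 nm.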
Bst PK mod: pyruvate kinase (B. stearothermophilus) modulation; purified pyruvate kinase, luminescence ATP production; ribose 5-phosphate activator present at AC10; Potency, µM; 51,000 compounds, 1.2% hits; AID 361; in the data active = potency below about 11 µM; inconclusive = mostly about 12 µM to 25 µM;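 the screen sought inhibitors and activators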;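 also: scaled between full activation by ribose 5 phosphate and full inhibition by luteolin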
Caspase-7 inhib: blocks human caspase-7 allosterically or competitively; P55210; recombinant caspase-7, Ac-DEVD-AFC fluorescence rate; Potency, µM (highest dose often 57.5 µM), inactives show at the top dose activity change, negative = inhibition, hits mostly inhibitors; 75,000 compounds, 0.02% hits; AID 889; active = well fitted inhibition curve with a large enough effect in the main read-out, with a control signal flat, not every such curve was filed as active; inconclusive = small, poorly fitted or top-dose-only effect, or a change in a side signal; also: % of control where 0% means no effect
GBA activity: modulators of human glucocerebrosidase. P04062. purified enzyme, resorufin glucoside fluorescence (screen aimed at inhibitors), 20 min. Potency, µM. 48,000 compounds, 1.1% hits; in the data active = potency below about 15 µM; inconclusive = mostly about 16 µM to 33 µM;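 also: the screen sought inhibitors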
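Normal human glucocerebrosidase (0.2 nM final) was assayed with resorufin β-D-glucopyranoside (30 uM final) in 50mM citric acid/KH2PO4, 10mM sodium taurocholate, 0.01% tween-20, pH 5.9. Compounds were titrated; fluorescence (Ex 548, Em 600) read after 20 min at RT.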
Caspase-1 inhib: blocks human caspase-1 allosterically or competitively | 75,000 compounds, 0.03% hits | P29466 | AID 900 | Caspase-1 enzyme, Ac-WEHD-AFC fluorogenic rate | Potency, µM (titrated, usually from 57.5 µM), inactives show top-dose activity change, negative = inhibition, usual class: inhibitors;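 also: plate controls were vehicle for no effect and no substrate for full effect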
* hit, by the source's call; u = inconclusive; x = no result given; ! = a repeat was not active; [ ] = dose if it differs, or a comment. Compounds with a hit are over-represented: about 4% of the library has one in this group of screens. Unless noted, calls follow the shape of the dose curve; as a rule, active = well fitted curve in the direction sought with a large enough effect; inconclusive = small, poorly fitted or top-dose-only effect, or another doubt; inactive = no such curve, though single readings can be large; an effect the other way counts as inactive or inconclusive. Potency is read from the fitted curve at half-maximal effect.

SMILES	HEK293 cAMP ctrl	TSHR ag	Bst PK mod	Caspase-7 inhib	GBA activity	Caspase-1 inhib
COc1cc2cc(c1Cl)N(C)C(=O)C[C@H](OC(=O)C(C)C)[C@]1(C)O[C@@H]1[C@@H](C)[C@H]1C[C@](O)(NC(=O)O1)[C@@H](OC)/C=C\C=C(\C)C2	1µM*	u	x	-2%[11.5 µM]	x	-1%[11.5 µM]
Cc1cc(NC(=O)COC(=O)c2c(C)nn(Cc3ccccc3Cl)c2Cl)no1	u	u	>57	0%	>77	-2%
CCn1nc(-c2ccccc2)nc2c(=O)n(C)c(=O)nc1-2	-5%	-21%	>57	u	>77	0.79µM*
CCCCCCn1c(O)c(C=NC2CCCCC2N)c(=O)[nH]c1=O (stereo not drawn)	6%	x	2.7*	-1%	>77	-1%
O=P(c1ccccc1)(c1ccccc1)N1CCCCC1	x	x	>26	x	x	x
Cc1nn(CCC#N)c2c1P(=S)(N1CCCC1)OC(c1ccc(F)cc1)=N2 (stereo not drawn)	27%	16µM*	>57	-1%	x	3%
FC(F)(F)c1nc2ccc(SSc3ccc4nc(C(F)(F)F)[nH]c4c3)cc2[nH]1	-10%[11.4 µM]	-4%[11.4 µM]	x	-2%[11.5 µM]	x	0%[11.5 µM]
CN(C)c1ccc2c(c1)N=C(c1ccco1)OP2(=S)N1CCOCC1 (stereo not drawn)	25%	16µM*	>57	-1%	>77	-2%
CN1C[C@@H](CS(=O)(=O)N(C)C)C[C@H]2c3cccc4c3c(cn4C)C[C@@H]21	11%	4%	x	-1%	x	1%
COc1cc2c(cc1OC)[C@]13CCN4CC5=CCO[C@@H]6CC(=O)N2[C@@H]1[C@H]6[C@@H]5C[C@H]43	8%	5%	x	x	x	x
O=C(CSc1nnc2c3c4c(sc3ncn12)CCCC4)NCc1ccco1	13µM*	u	>57	1%	>77	1%
CCCC/C=C/[C@@H](NP(=O)(c1ccccc1)c1ccccc1)c1ccccc1OC	2µM*	u	x	-5%	x	-2%
O=C(O)/C=C\c1ccc[c]([Sb](=[O])([OH])[OH])c1	0%[11.4 µM]	-7%[11.4 µM]	x	-3%[11.5 µM]	x	-6%[11.5 µM]
O=C(Cn1cc(C(=O)c2ccccc2)c2ccccc21)NCc1ccco1	21%	24%	>57	-2%	>77	-1%
COc1cc2c(cc1OC)[C@]13CC[N@+]4(C)CC5=CCO[C@H]6CC(=O)N2[C@@H]1[C@@H]6[C@@H]5C[C@]34O	3%[11.4 µM]	0%[11.4 µM]	x	-2%[11.5 µM]	x	0%[11.5 µM]
CCCC/C(C)=C/[C@@H](NP(=O)(c1ccccc1)c1ccccc1)c1ccccc1	16µM*	u	x	-5%	x	-5%
C[C@@H]1O[C@@H](O[C@H]2C[C@@H](O)[C@]3(CO)[C@@H]4[C@@H](O)C[C@]5(C)[C@H]([C@@H]6COC(=O)C6)CC[C@@]5(O)[C@H]4CC[C@@]3(O)C2)[C@H](O)[C@H](O)[C@@H]1O	25µM*	u	x	1%	x	1%
COC(=O)[C@@H]1C[C@@]1(C)[C@@H](NP(=O)(c1ccccc1)c1ccccc1)c1ccccc1	1.3µM*	u	x	0%	x	2%
CCN1C[C@@]2(COC(=O)c3ccccc3N3C(=O)C[C@H](C)C3=O)CC[C@H](OC)[C@@]34[C@@H]5CC6[C@@H](OC)C[C@@](O)([C@H]5[C@H]6OC)C(O)([C@@H]13)[C@@H](OC)[C@H]24	-1%	2%	x	x	x	x
c1ccc(CN2CCC3(CCc4ccccc43)CC2)cc1	32µM*	u	x	1%	x	1%
CCC(=O)Nc1c(C)nn(C(=O)CC)c1C	32µM*	u	>57	2%	>77	-1%
Cc1cc(S(=O)(=O)NCC(C)C)ccc1OCC(=O)N1CCN(Cc2ccccc2)CC1	5%	19%	>57	0%	x	0%
Cc1nn(Cc2ccccc2Cl)c(Cl)c1C(=O)OCC(=O)NCc1ccco1	25µM*	u	>57	-1%	>77	-4%
CC(C)CN1CCCC2(CCN(C(=O)c3ccncc3)CC2)C1	6%	-5%	x	-4%	x	-3%
NNc1c(C(N)=O)c2c(N)ncnc2n1[C@@H]1O[C@H](CO)[C@@H](O)[C@@H]1O	-6%[11.4 µM]	2%[11.4 µM]	x	x	x	x
SMILES	HEK293 cAMP ctrl	TSHR ag	Bst PK mod	Caspase-7 inhib	GBA activity	Caspase-1 inhib
CN1CCCC2(CCN(C(=O)c3ccncc3)CC2)C1	10µM*	u	x	0%	x	-1%
CN1C(=O)C(C2c3ccccc3C(=O)N2Cc2ccccc2)C(=O)N(C)C1=O (stereo not drawn)	3%	x	>57	-1%	12*	-1%
CO[C@@H](C)[C@](O)(C(=O)OC1=CCN2CC[C@H](O)[C@H]12)C(C)C	9%	-2%	x	x	x	x
CN(C)[C@@H]1C(=O)C(C(N)=O)=C(O)[C@]2(O)C(=O)C3=C(O)c4c(O)cccc4[C@@](C)(O)[C@@H]3C[C@@H]12	4%	-4%	x	x	x	x
O=[As](O)(O)c1ccc(Cc2ccc([As](=O)(O)O)cc2)cc1	-6%[11.4 µM]	2%[11.4 µM]	x	-5%[11.5 µM]	x	0%[11.5 µM]
NS(=O)(=O)C[C-]1C=C[CH]([Sb-]([Cl])([Cl])([Cl])([Cl])[Cl])C=C1.c1ccncc1 (stereo not drawn)	18%[11.4 µM]	-7%[11.4 µM]	x	-3%[11.5 µM]	x	2%[11.5 µM]
COc1ccc2c3c1O[C@@H]1C(=O)CC[C@@]4(O)[C@@H](C2)N(CC2CC2)CC[C@]314	u	u	x	0%	x	-2%
COc1ccccc1OCCCn1cc(C(=O)c2ccco2)c2ccccc21	32µM*	u	>57	-1%	x	-5%
CC(C)(C)n1c(O)c(C=Nc2ccc3c(c2)CCC3)c(=O)[nH]c1=O	25µM*	u	>57	-1%	11*	-2%
COc1ccc2c(c1OC)C(=O)O[C@H]2[C@H]1c2cc3c(cc2CCN1C)OCO3	13µM*!	u	x	-2%[25.7 µM]	x	-4%[25.7 µM]
[CH3][Hg][Cl]	-28%	u	x	1%	x	1%
CC(C)(C)[C@@]1(O)C[C@@H]2OC(=O)C[C@@]23C(=O)O[C@H]2OC(=O)[C@@H](O)[C@]231	-2%	-3%	x	x	x	x
CC(NS(=O)(=O)c1ccc(CCC(=O)N2CCN(C)CC2)cc1)c1ccccc1 (stereo not drawn)	4µM*	u	>57	-1%	>77	-1%
C[C@@H](Cc1cccc(C(F)(F)F)c1)NCCCc1ccccc1	40µM*	u	x	0%	x	0%
CN(C)Cc1c[nH]c2ccccc12	-1%	16µM*!	x	2%	x	1%
CC1O[C@@H](OC2CC[C@@]3(C=O)C4CC[C@]5(C)C(C6=CC(=O)OC6)CC[C@@]5(O)C4CC[C@]3(O)C2)C(O)C(O)C1O (stereo partly drawn)	x	x	x	-2%	x	-1%
CC(C)(C)NC[C@H](O)c1ccccc1Cl	4%	15%	x	1%	x	1%
CCCC(=O)Nc1ccc(N2CCN(CC)CC2)c(Cl)c1	6%	2%	>57	0%	1.7*	2%
COc1ccc2c(c1)c(CCN1CCOCC1)c(C)n2C(=O)c1cccc(Cl)c1Cl	10µM*	u	x	-7%	x	-4%
